Measurements from PubChem BioAssay (Tox21).
The source made the active and inactive calls. The call rests on the fitted dose curve; in most records, active means well fitted curve in the direction sought with a large enough effect in the repeat runs; inconclusive means weak or mixed curves; inactive means flat fitted curve, though single readings scatter.

Assay: qHTS assay to test for compound auto fluorescence at 590 nm (red) in HEK293 cells (AID 720679)
Details: red autofluorescence 540/590 nm; series mostly up to 91.3 µM
How it was run: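 Red-channel autofluorescence (Ex/Em 540/590 nm; Rose Bengal sodium reference) was measured after overnight 37C, 5% CO2 exposure of attached HEK293 cells, 2,000 per well in medium with 10% dialyzed FBS.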

Row | SMILES | outcome
1 | Clc1cc(Cl)c(Cl)cc1Cl | inactive
2 | NCc1cccc(CN)c1 | inactive
3 | CC[Si](OC(C)=O)(OC(C)=O)OC(C)=O | inactive
4 | O=S(=O)(O)CCS | inactive
5 | CCCCCCCCC | inactive
6 | C=C1C2CCC(C2)C1(C)C (stereo not drawn) | inactive
7 | OCCOCCOCCOCCO | inactive
8 | C=C(C)C(=O)OCCC[Si](OC)(OC)OC | inactive
9 | CS(=O)(=O)c1ccc([C@@H](O)[C@@H](CO)NC(=O)C(Cl)Cl)cc1 | inactive
10 | C=C(C#N)C(=O)OCC | inactive
11 | CCCCCCCCCCCCN | inactive
12 | O=[N+]([O-])C(CO)(CO)CO | inactive
13 | NCCc1ccc(O)c(O)c1 | inactive
14 | CC1=C(CC(=O)O)c2cc(F)ccc2/C1=C\c1ccc(S(C)=O)cc1 (stereo not drawn) | inactive
15 | COC(=O)c1ccccc1O | inactive
16 | O=C(O)c1cc(-c2ccccc2)nc2ccccc12 | inactive
17 | O=c1c(-c2ccc(O)cc2)coc2cc(O)ccc12 | inactive
18 | Cc1ccc(N)c(S(=O)(=O)O)c1 | inactive
19 | CCCCC/C=C\C/C=C\CCCCCCCC(=O)OC | inactive
20 | C/C=C(C)/C=C/C=C(C)C | inactive

Row | SMILES | outcome
21 | COC(=O)c1ccc(C(=O)OC)cc1 | inactive
22 | OC[C@@H](O)[C@@H](O)[C@H](O)[C@@H](O)CO | inactive
23 | CC#C[C@]1(O)CC[C@H]2[C@@H]3CCC4=CC(=O)CCC4=C3[C@@H](c3ccc(N(C)C)cc3)C[C@@]21C | inactive
24 | CCOC(=O)[C@H](CCc1ccccc1)N[C@@H](C)C(=O)N1Cc2ccccc2C[C@H]1C(=O)O | inactive
25 | Nc1nc2ncc(CNc3ccc(C(=O)N[C@@H](CCC(=O)O)C(=O)O)cc3)nc2c(=O)[nH]1 | inactive
26 | CCOC(=O)/C=C\C(=O)OCC | inactive
27 | CC1Cc2ccccc2N1NC(=O)c1ccc(Cl)c(S(N)(=O)=O)c1 (stereo not drawn) | inactive
28 | CCCCNC(N)=O | inactive
29 | Cc1cc(Cc2ccc(N)c(C)c2)ccc1N | inactive
30 | Oc1c(Cl)cc(Cl)c(Cl)c1Cl | inactive
31 | Clc1ccc(Cl)c(Cl)c1Cl | inactive
32 | Cc1cc(=O)[nH]c(C(C)C)n1 | inactive
33 | CCC(C)C=O (stereo not drawn) | inactive
34 | Cn1c([N+](=O)[O-])cnc1COC(N)=O | inactive
35 | CC1(C)CC(N=C=O)CC(C)(CN=C=O)C1 (stereo not drawn) | inactive
36 | CCCCC(CC)COC(=O)CCCCCCCC(=O)OCC(CC)CCCC (stereo not drawn) | inactive
37 | NC(=O)/N=N/C(N)=O | inactive
38 | CCC(=O)O | inactive
39 | CC(C)(CO)COC(=O)C(C)(C)CO | inactive

Assay: qHTS assay to test for compound auto fluorescence at 535 nm (green) in HEK293 cells (AID 720680)
Details: green autofluorescence 485/535 nm; series mostly up to 91.3 µM

Row | SMILES | outcome
40 | Clc1cc(Cl)c(Cl)cc1Cl | inactive
41 | NCc1cccc(CN)c1 | inactive
42 | CC[Si](OC(C)=O)(OC(C)=O)OC(C)=O | inactive
43 | O=S(=O)(O)CCS | inactive
44 | CCCCCCCCC | inactive
45 | C=C1C2CCC(C2)C1(C)C (stereo not drawn) | inactive
46 | OCCOCCOCCOCCO | inactive
47 | C=C(C)C(=O)OCCC[Si](OC)(OC)OC | inactive
48 | CS(=O)(=O)c1ccc([C@@H](O)[C@@H](CO)NC(=O)C(Cl)Cl)cc1 | inactive
49 | C=C(C#N)C(=O)OCC | inactive
50 | CCCCCCCCCCCCN | inactive
51 | O=[N+]([O-])C(CO)(CO)CO | inactive
52 | NCCc1ccc(O)c(O)c1 | inactive
53 | CC1=C(CC(=O)O)c2cc(F)ccc2/C1=C\c1ccc(S(C)=O)cc1 (stereo not drawn) | inactive
54 | COC(=O)c1ccccc1O | inactive
55 | O=C(O)c1cc(-c2ccccc2)nc2ccccc12 | inactive
56 | O=c1c(-c2ccc(O)cc2)coc2cc(O)ccc12 | inactive
57 | Cc1ccc(N)c(S(=O)(=O)O)c1 | inactive
58 | CCCCC/C=C\C/C=C\CCCCCCCC(=O)OC | inactive
59 | C/C=C(C)/C=C/C=C(C)C | inactive

Row | SMILES | outcome
60 | COC(=O)c1ccc(C(=O)OC)cc1 | inactive
61 | OC[C@@H](O)[C@@H](O)[C@H](O)[C@@H](O)CO | inactive
62 | CC#C[C@]1(O)CC[C@H]2[C@@H]3CCC4=CC(=O)CCC4=C3[C@@H](c3ccc(N(C)C)cc3)C[C@@]21C | inactive
63 | CCOC(=O)[C@H](CCc1ccccc1)N[C@@H](C)C(=O)N1Cc2ccccc2C[C@H]1C(=O)O | inactive
64 | Nc1nc2ncc(CNc3ccc(C(=O)N[C@@H](CCC(=O)O)C(=O)O)cc3)nc2c(=O)[nH]1 | inactive
65 | CCOC(=O)/C=C\C(=O)OCC | inactive
66 | CC1Cc2ccccc2N1NC(=O)c1ccc(Cl)c(S(N)(=O)=O)c1 (stereo not drawn) | inactive
67 | CCCCNC(N)=O | inactive
68 | Cc1cc(Cc2ccc(N)c(C)c2)ccc1N | inactive
69 | Oc1c(Cl)cc(Cl)c(Cl)c1Cl | inactive
70 | Clc1ccc(Cl)c(Cl)c1Cl | inactive
71 | Cc1cc(=O)[nH]c(C(C)C)n1 | inactive
72 | CCC(C)C=O (stereo not drawn) | inactive
73 | Cn1c([N+](=O)[O-])cnc1COC(N)=O | inactive
74 | CC1(C)CC(N=C=O)CC(C)(CN=C=O)C1 (stereo not drawn) | inactive
75 | CCCCC(CC)COC(=O)CCCCCCCC(=O)OCC(CC)CCCC (stereo not drawn) | inactive
76 | NC(=O)/N=N/C(N)=O | inactive
77 | CCC(=O)O | inactive
78 | CC(C)(CO)COC(=O)C(C)(C)CO | inactive
